Screening results: PubChem BioAssay, several laboratories
Sampled rows, rich in hits. Any-hit rate of the full collection: about 5.9%.
AHR act: activators of human aryl hydrocarbon receptor. activation, % at 5 µM. 320,000 tested, 2.5% active. AHR-responsive luciferase reporter cells, luminescence. P35869; in the data active means activation above about 47%;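 further: 0% = vehicle wells and 100% = reference agonist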
Target sequence (P35869 whole entry, looked up): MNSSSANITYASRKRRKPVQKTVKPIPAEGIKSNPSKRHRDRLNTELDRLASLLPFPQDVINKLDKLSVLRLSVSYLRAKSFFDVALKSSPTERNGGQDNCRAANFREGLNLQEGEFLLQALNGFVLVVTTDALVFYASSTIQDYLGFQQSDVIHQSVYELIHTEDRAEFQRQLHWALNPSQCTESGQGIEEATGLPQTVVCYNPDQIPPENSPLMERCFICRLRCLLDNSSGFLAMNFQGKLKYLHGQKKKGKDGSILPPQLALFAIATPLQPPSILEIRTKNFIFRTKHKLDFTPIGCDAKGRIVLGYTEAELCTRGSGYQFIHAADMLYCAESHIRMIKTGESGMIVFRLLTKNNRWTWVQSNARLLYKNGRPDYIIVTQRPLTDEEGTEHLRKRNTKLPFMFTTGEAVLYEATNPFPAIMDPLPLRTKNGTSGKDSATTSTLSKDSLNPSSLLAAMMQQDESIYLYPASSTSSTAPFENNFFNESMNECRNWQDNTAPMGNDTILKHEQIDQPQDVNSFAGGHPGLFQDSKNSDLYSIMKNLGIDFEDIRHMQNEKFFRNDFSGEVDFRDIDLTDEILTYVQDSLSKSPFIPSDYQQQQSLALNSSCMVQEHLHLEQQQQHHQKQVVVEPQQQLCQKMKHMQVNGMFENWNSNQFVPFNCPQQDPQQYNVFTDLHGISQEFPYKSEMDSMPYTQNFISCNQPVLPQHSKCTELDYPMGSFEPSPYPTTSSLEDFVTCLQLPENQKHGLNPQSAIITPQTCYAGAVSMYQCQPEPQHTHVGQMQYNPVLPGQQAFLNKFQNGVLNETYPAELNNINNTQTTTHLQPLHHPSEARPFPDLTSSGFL
HSP90 refold inh: inhibitors of HSP90 luciferase refolding in rabbit reticulocyte lysate | 290,000 tested, 0.91% active | luciferase refolding luminescence, 3 h | AID 1789 | inhibition, % at 5.6 µM;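 active means inhibition above the screen-wide mean plus 3 SD, computed separately per campaign, cut at about 16% in these data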;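 further: 0% = DMSO wells and 100% = 60 µM geldanamycin wells; inhibitors lower the luminescence because luciferase stays unfolded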
DAX1 inh: inhibitors of human orphan nuclear receptor DAX1 (NR0B1); P51843; HEK293 Gal4-DAX1 luciferase reporter, luminescence; inhibition, % at 6.75 µM; 340,000 tested, 0.99% active;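 active means inhibition above the mean over all tested compounds plus 3 SD, cut at about 4.2% in these data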;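 further: 0% = DAX1-transfected cells with DMSO and 100% = empty-vector control cells with DMSO; inhibition shows as a rise in luminescence from relieved DAX1 repression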
HSF-1 act: increases HSF-1 driven luciferase reporter signal. NIH3T3-HGL HSF-1 luciferase reporter, MG132, 8 h; 100% = twice DMSO control signal. activation, % at 9 µM. 300,000 tested, 1.7% active. AID 504408;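 active means mean replicate activation of at least 50% with a set share of replicates each reaching 50%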;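 further: 0% = median of the neutral control wells and 100% = twice that signal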
HSF1 inh: HSF1 inhibition | NIH3T3-HGL HSE-luciferase, MG132-induced, luminescence 8 h; stronger effect = lower value | activity change, negative = inhibition, % at 7.5 µM (by protocol) | 300,000 tested, 0.77% active | AID 2098;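 active means more than half of replicate wells show activity change below -50%, luminescence cut by over half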;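 further: luciferase reports HSF-1 transcriptional activity via heat shock element; 0% = median of DMSO wells and -100% = zero luminescence signal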
GAA850 FXN act: increases GAA850 frataxin promoter reporter activity; HEK293 lucGAA850 FXN promoter luciferase reporter, 24 h; percent of 10 µM SAHA response; activation, % at 6 µM; 360,000 tested, 0.56% active; AID 540364;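 active means activation above the average of all compounds screened plus 3 SD, cutoff fixed separately per campaign, cut at about 7.5% in these data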;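 further: 0% = DMSO wells and 100% = 10 µM SAHA wells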
Numbers without * were called inactive.

Screening Cc1cc(=O)[nH]c(NCc2ccccc2)n1 returned AHR act 5, HSP90 refold inh 16*, DAX1 inh -2, HSF-1 act 33, HSF1 inh 10 and GAA850 FXN act 2.
O=C(CCn1cnnn1)NC1CCCN(Cc2ccccc2F)C1 (stereo unspecified) was read as AHR act 3, HSP90 refold inh -2, DAX1 inh 0, HSF-1 act -11, HSF1 inh 2 and GAA850 FXN act 3.
CCn1c(C)cc(C(=O)COC(=O)c2cccnc2SC)c1C was read as AHR act 0, DAX1 inh 7.9* and GAA850 FXN act 4.
COc1cccc(CSc2nc3ccccc3[nH]2)c1 was read as AHR act 2, HSP90 refold inh 8, DAX1 inh 1, HSF-1 act 112*, HSF1 inh 63 and GAA850 FXN act 8.
For CCSC1=N/C(=C\c2ccc3c(c2)OCO3)C(=O)S1 the results were AHR act 1, HSP90 refold inh 4, DAX1 inh 1, HSF-1 act 27, HSF1 inh 4 and GAA850 FXN act -1.
For Cc1cc(-n2c(SCC(=O)NCc3cccs3)nc3n[nH]c(C)c3c2=N)ccc1Cl the results were AHR act 70*, HSP90 refold inh 2, DAX1 inh -2, HSF-1 act 34, HSF1 inh 14 and GAA850 FXN act -8.
O=C(Cc1ccc([N+](=O)[O-])cc1)N1N=C(C2CC2)CC1(O)C(F)(F)F (stereo unspecified) was read as AHR act 0, HSP90 refold inh 2, DAX1 inh -1, HSF-1 act 68*, HSF1 inh 12 and GAA850 FXN act 0.
Screening COc1ccccc1-c1cc2nc(C)cc(C)n2n1 returned AHR act 49*, HSP90 refold inh 3, HSF-1 act 16, HSF1 inh 9 and GAA850 FXN act -1.
`COc1ccc(OCCN(C)C(=O)c2cccc(S(=O)(=O)N(C)c3ccccc3)c2)cc1` gave AHR act 0, DAX1 inh -1 and GAA850 FXN act -2.
For Cc1cnc(NC(=O)c2cccs2)s1 the results were AHR act 35, HSP90 refold inh 6, DAX1 inh 0, HSF-1 act 83*, HSF1 inh 36 and GAA850 FXN act 5.
`C[C@@H]1CN([C@H](C)CO)C(=O)c2c(c3ccccc3n2C)-c2ccccc2CO[C@H]1CN(C)C(=O)c1cc(Cl)cc(Cl)c1` gave DAX1 inh 4.3* and GAA850 FXN act 1.
`O=C1CCC(=O)N1c1ccc(S(=O)(=O)Nc2cccc(Br)c2)cc1` gave AHR act 0, HSP90 refold inh -3, DAX1 inh 2, HSF-1 act -9, HSF1 inh -5 and GAA850 FXN act 0.
`COc1ccccc1NC(=O)CN(c1ccc(C23CC4CC(CC(C4)C2)C3)cc1)S(C)(=O)=O` gave AHR act 0, HSP90 refold inh 4, DAX1 inh 1, HSF-1 act 3, HSF1 inh 6 and GAA850 FXN act 9.4*.
Screening N#Cc1ccc(CN2CCN(C(=O)CNC(=O)Cc3ccccc3)CC2)cc1 returned DAX1 inh 0 and GAA850 FXN act -1.
Cc1cc(C)c(C#N)c(Sc2ccccc2N)n1 was read as AHR act 49*, HSP90 refold inh 0, DAX1 inh 1, HSF-1 act -12, HSF1 inh -14 and GAA850 FXN act 2.
CC(=O)Nc1ccc(-c2ccnc3c2CC(C)(C(=O)Nc2ccc(F)c(Cl)c2)O3)cc1 (stereo unspecified) was read as GAA850 FXN act -4.
Cc1ccc(C2N=C(N)Nc3nc(=O)c4ccccc4n32)cc1 (stereo unspecified) was read as AHR act -2, HSP90 refold inh 5, DAX1 inh 1, HSF-1 act -5, HSF1 inh 0 and GAA850 FXN act 2.
Cc1c(C(=O)N2CCN(S(=O)(=O)c3ccc(F)cc3)CC2)oc2ccccc12 was read as AHR act 6, DAX1 inh 0, HSF-1 act 11, HSF1 inh 1 and GAA850 FXN act 2.
`C#CCOCCOCCOCCNc1nc(N2CCN(C(=O)[C@H](CCC(=O)O)n3cc([C@@H](N)[C@H](C)CC)nn3)CC2)nc(N2CCN(C(=O)[C@H](CCC(=O)O)n3cc([C@@H](N)CCSC)nn3)CC2)n1` gave AHR act 1, DAX1 inh -1 and GAA850 FXN act 2.
`C[C@@H]1CN([C@H](C)CO)C(=O)CCCn2cc(nn2)CO[C@H]1CN(C)C(=O)OCc1ccccc1` gave DAX1 inh 1 and GAA850 FXN act 0.
Screening Cc1ccccc1NC(=O)CC1C(=O)Nc2ccccc2N1CC(=O)N(C)C1CCS(=O)(=O)C1 (stereo unspecified) returned AHR act 60*, DAX1 inh -1 and GAA850 FXN act 0.
`O=C(O)c1cccc(N2C(=O)/C(=C/c3ccc([N+](=O)[O-])cc3)C=C2c2ccccc2)c1` gave AHR act -14, HSP90 refold inh 14, DAX1 inh -4, HSF-1 act -74, HSF1 inh -72* and GAA850 FXN act 3.
Screening COCCn1c(C)cc(/C=C2\NC(=S)N(C)C2=O)c1C returned AHR act 57*, HSP90 refold inh -2, DAX1 inh 1, HSF-1 act 5, HSF1 inh 1 and GAA850 FXN act 2.
`O=C(CN1C(=O)C2CCCCC2C1=O)Nc1ccc(OC(F)F)c(Cl)c1` (stereo unspecified) gave AHR act 2, DAX1 inh 0 and GAA850 FXN act 0.
Fc1cccc(NC(=S)NC2CCCCCCC2)c1 was read as HSP90 refold inh -1, DAX1 inh 0 and GAA850 FXN act 3.
For CC1(C)CC(NC(=O)c2ccc(Cl)c(S(=O)(=O)N(Cc3ccccc3)c3ccccc3)c2)CC(C)(C)N1 the results were AHR act 3, DAX1 inh 0, HSF-1 act 1 and HSF1 inh -2.
`O=C(O)C1CCCCC1C(=O)Nc1ccc2c(c1)CCC2` (stereo unspecified) gave AHR act 7, HSP90 refold inh 7, DAX1 inh -1, HSF-1 act 123*, HSF1 inh 84 and GAA850 FXN act 0.
Screening CC(C)Oc1ccc(CN2CCC(n3nccc3NC(=O)CCc3ccccc3)CC2)cc1 returned AHR act 0, HSP90 refold inh 0, DAX1 inh -1, HSF-1 act 9, HSF1 inh -3 and GAA850 FXN act -3.
`Cc1nn(-c2ccc(Cl)cc2)c(=O)c2c(C)noc12` gave AHR act 78*, HSP90 refold inh 0, DAX1 inh 3, HSF-1 act -4, HSF1 inh -5 and GAA850 FXN act 1.
`c1ccc(CNc2nc(N3CCN(Cc4ccccc4)CC3)nc3ccccc23)cc1` gave AHR act 2, HSP90 refold inh 4, HSF-1 act -65, HSF1 inh -55* and GAA850 FXN act -2.
